Screens: PubChem BioAssay, several laboratories
A selection: hits, their analogues and other compounds. The true share with any hit is near 2.3%.
LGR2 antag: inhibitors of bursicon-induced Drosophila LGR2 receptor cAMP signaling; HEK293 LGR2, CRE-luciferase, bursicon-stimulated, 4 h; inhibition, % at 9.99 µM; 380,000 tested, 0.35% active;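 active means drop in luminescence signal, shown as inhibition above about 50% in the replicate tests, limit read from the data, passing the limit was not always enough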;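 further: agonist challenge used bursicon conditioned medium at about half maximal strength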
KKLEB tox: reduces viability of KKLEB cystic fibrosis airway cells. 360,000 tested, 0.36% active. AID 602141. activity change (cytotoxicity), % at 5 µM. KKLEB CF airway cells viability, ATPlite luminescence, overnight; active compounds read low; cells stimulated with P. aeruginosa culture filtrate;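 active means corrected activity change at or below -50% at 5 µM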
TWEAK-Fn14 inh: inhibitors of TWEAK-Fn14 interaction signaling; TWEAK-stimulated Fn14 reporter cells, luciferase luminescence, 8 h; inhibition, % at 10 µM; 360,000 tested, 2% active; AID 1159606; in the data active means inhibition above about 50%
HIF-2a block: blocks HIF-2a reporter activity | 786-0 RCC cells HIF-2a reporter, luciferase luminescence, overnight | 360,000 tested, 0.72% active | inhibition, % at 18.8 µM;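 active means inhibition of the luminescence signal of 40% or more relative to plate controls, in a single-dose primary screen at 18.75 µM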
CF NFkB inh: inhibitors of cystic fibrosis induced NF-kB; inhibition, % at 5 µM; 360,000 tested, 0.86% active; KKLEB NF-kB-GFP reporter, PAF-induced, GFP fluorescence overnight; AID 588850;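 active means at least 50% inhibition at 5 µM, scaled per plate between neutral and stimulator controls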;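 further: PAF is a Pseudomonas aeruginosa culture filtrate used as stimulus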
iPSC survival up: increases survival of single human iPS cells; 360,000 tested, 0.044% active; survival enhancement, % at 20 µM; AID 602274; hiPSC single-cell survival, ATPlite luminescence; 100% = ROCK inhibitor wells, 0% = DMSO; in the data active means survival enhancement above about 18%;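 further: cells exposed to compounds for 16 hours before the ATP read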
Mdm2 MdmX conf: Mdm2/MdmX (human) interaction inhibition, confirmed. inhibition, % at 8 µM. shares compounds with HIF-2a block. AID 504601. SaOS-2 split-luciferase Mdm2/MdmX complementation, luminescence. 740 tested, 99% active;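 active means mean inhibition of the luminescence signal across two replicates at or above 26 percent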
Target sequence (O15151 whole entry, looked up): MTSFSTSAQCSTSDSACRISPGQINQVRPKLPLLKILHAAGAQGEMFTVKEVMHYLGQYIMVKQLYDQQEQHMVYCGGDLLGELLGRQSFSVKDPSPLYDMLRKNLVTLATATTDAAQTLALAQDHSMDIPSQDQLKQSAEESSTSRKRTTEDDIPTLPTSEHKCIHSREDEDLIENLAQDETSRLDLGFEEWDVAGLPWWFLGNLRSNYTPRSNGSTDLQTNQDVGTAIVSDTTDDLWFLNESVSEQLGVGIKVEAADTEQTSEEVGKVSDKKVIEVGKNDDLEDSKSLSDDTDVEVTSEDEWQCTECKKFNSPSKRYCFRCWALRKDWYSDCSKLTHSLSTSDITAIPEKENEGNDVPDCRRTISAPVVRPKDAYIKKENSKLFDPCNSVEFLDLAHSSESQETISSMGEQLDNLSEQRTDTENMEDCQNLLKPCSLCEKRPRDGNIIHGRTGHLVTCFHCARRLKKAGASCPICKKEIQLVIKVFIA
Target sequence (Q00987 whole entry, looked up): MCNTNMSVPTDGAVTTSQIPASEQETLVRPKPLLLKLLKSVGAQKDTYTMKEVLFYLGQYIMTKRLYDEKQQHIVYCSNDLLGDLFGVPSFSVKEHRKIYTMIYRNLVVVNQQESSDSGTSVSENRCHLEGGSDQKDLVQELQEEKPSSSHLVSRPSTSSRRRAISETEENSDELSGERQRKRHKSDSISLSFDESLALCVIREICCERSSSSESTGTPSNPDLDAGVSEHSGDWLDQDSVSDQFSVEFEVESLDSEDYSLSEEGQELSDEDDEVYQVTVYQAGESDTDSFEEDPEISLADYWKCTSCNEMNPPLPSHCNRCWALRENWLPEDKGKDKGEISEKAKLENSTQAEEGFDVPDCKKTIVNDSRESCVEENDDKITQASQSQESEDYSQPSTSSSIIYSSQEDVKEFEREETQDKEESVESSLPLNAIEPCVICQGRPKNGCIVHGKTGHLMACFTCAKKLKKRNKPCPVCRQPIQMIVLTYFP
HIF-2a inh conf: HIF-2a inhibition, single concentration confirmation | 786-0 RCC cells, HIF-2a luciferase reporter luminescence, overnight | inhibition, % at 18.8 µM | shares compounds with HIF-2a block | AID 651580 | 1,800 tested, 56% active;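 active means mean inhibition across four replicates of at least 40 percent at the single tested concentration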
HIF-1a cs: HIF-1a inhibition counter-screen for HIF-2a hits; 1,800 tested, 72% active; inhibition, % at 18.8 µM; MiaPaCa-2 HIF-1a luciferase reporter, desferoxamine, overnight; shares compounds with HIF-2a block;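 active means mean inhibition of the reporter signal across four replicates at the single tested dose of 50% or more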
Hits are given with their value; 0 = inactive; - = no result shown.

SMILES	LGR2 antag	KKLEB tox	TWEAK-Fn14 inh	HIF-2a block	CF NFkB inh	iPSC survival up	HIF-2a inh conf	HIF-1a cs	others
COc1ccc(Cl)cc1-c1nc(-c2ccc(NC(=O)c3ccncc3)cc2)no1	-	0	0	0	0	0	-	-
COc1ccccc1-c1cc(C(F)(F)F)nc(S(=O)(=O)CCCC(=O)NCc2ccc(F)cc2)n1	0	-88	99	80	95	0	71	102	Mdm2 MdmX conf=103
Cn1c(SCC(=O)N/N=C/c2cc([N+](=O)[O-])ccc2O)nnc1-c1ccccc1	0	0	0	0	0	0	-	-
COCCNC(=O)C[C@@H]1CC[C@@H]2[C@H](COC[C@H](O)CN2C(=O)Nc2ccccc2OC)O1	0	-	-	-	-	-	-	-
Cc1ccc(S(=O)(=O)N[C@H]2CC[C@H](CC(=O)NCCCN(C)C)O[C@H]2CO)cc1	0	-	-	-	-	-	-	-
C[C@H]1CN([C@@H](C)CO)C(=O)c2cc(-c3ccncc3)cnc2O[C@@H]1CN(C)Cc1cccnc1	0	-	-	-	-	-	-	-
CCN(CC)S(=O)(=O)c1ccc(N/N=C/c2ccc(O)cc2O)nc1	0	0	0	0	0	0	-	-	Mdm2 MdmX conf=86.7
CCOC(=O)c1sc(NC(=O)c2cc(-c3ccccc3)nc3ccccc23)c(C#N)c1C	-	0	62	0	0	0	-	-	Mdm2 MdmX conf=98
COc1ccccc1NC(=O)C(C)OC(=O)C1CC(=O)N(c2ccc3c(c2)OCCO3)C1 (stereo not drawn)	0	0	0	0	0	0	-	-
Cc1cc2oc(=O)cc(Cn3ncc(Cl)c(Cl)c3=O)c2cc1Cl	-	-68.7	79.8	0	87.8	0	-	-	Mdm2 MdmX conf=103.0
CC(C)NC(=O)Nc1ccc2c(c1)CC(=O)N([C@H](C)CO)C[C@H](C)[C@H](CN(C)S(=O)(=O)c1ccc(F)cc1)O2	0	-	-	-	-	-	-	-
N#Cc1nc(COc2ccccc2)oc1N1CCN(Cc2ccccc2)CC1	-	0	0	0	0	0	-	-
O=S(=O)(Nc1cccc2ncccc12)c1cccs1	-	0	107	65	0	0	-	-	Mdm2 MdmX conf=103
CC(C)(C)c1ccc(C(=O)NCCOc2ccccc2F)cc1	67.2	0	94.6	41.5	0	0	61.0	72.8
C[C@@H]1CCCCO[C@H](CN(C)Cc2ccc(C(F)(F)F)cc2)[C@@H](C)CN([C@@H](C)CO)C(=O)c2cc(NC(=O)Cc3ccccc3)ccc2O1	0	-	-	-	-	-	-	-
CC(C)(C)c1ccc(C(=O)Nc2sc3c(c2C(=O)O)CCC3)cc1	0	0	87.7	95.9	0	0	95.6	75.2
Cc1ccc(C)c(S(=O)(=O)ON2C(=O)c3ccccc3C2=O)c1	0	0	0	68.0	0	0	56.8	0
C[C@@H]1CN([C@H](C)CO)C(=O)CCCn2cc(nn2)CO[C@@H]1CN(C)Cc1cccc2c1OCCCO2	0	-	-	-	-	-	-	-
Cc1ccc(S(=O)(=O)Nc2ccc3c(c2)C(=O)N([C@H](C)CO)C[C@@H](C)[C@H](CN(C)C(=O)Nc2ccccc2)OCCCC[C@H](C)O3)cc1	0	-	-	-	-	-	-	-
N#C/C(=C\C=C\c1ccccc1[N+](=O)[O-])C(=O)NC1CCCCC1	-	0	81.8	83.7	0	0	0	104.2	Mdm2 MdmX conf=101.5
Cc1nnnn1/C(=C\c1ccccc1)C(=O)OCC(=O)Nc1ccc(Cl)cc1F	0	-70	70	88	84	0	96	56
CN(C)c1ccc2c(c1)[C@@H]1C[C@@H](CC(=O)N3CCc4ccccc4C3)O[C@H](CO)[C@@H]1O2	0	-	-	-	-	-	-	-
COc1ccc(CCNC(=O)c2ccc(OCC(=O)N3CCOCC3)c(OC)c2)cc1	0	0	0	0	0	0	-	-
COc1ccccc1NC(=O)CSc1c2c(nc3ccccc13)CCC2	0	0	0	0	0	0	-	-
CN(c1cccc(NC(=O)c2ccc(N(C)S(=O)(=O)c3ccccc3)cc2)c1)S(C)(=O)=O	0	0	0	0	0	0	-	-
SMILES	LGR2 antag	KKLEB tox	TWEAK-Fn14 inh	HIF-2a block	CF NFkB inh	iPSC survival up	HIF-2a inh conf	HIF-1a cs	others
CC1=Nc2ccccc2/C1=C\c1nc(-c2ccccc2)oc1O	-	0	0	0	0	0	-	-
Cc1ccc(S(=O)(=O)N(C)C[C@@H]2Oc3ccc(NC(=O)Nc4ccc5c(c4)OCO5)cc3CC(=O)N([C@H](C)CO)C[C@@H]2C)cc1	0	-	-	-	-	-	-	-
COc1ccccc1C(=O)NCCOc1ccc(C(C)(C)C)cc1	0	0	0	0	0	0	-	-
COc1ccc(-c2n[nH]c(C)c2-c2ccc(Cl)cc2)c(O)c1	-	0	0	0	0	0	-	-
CC(C)(C)C(=O)NC(=S)NNC(=O)c1sc2ccccc2c1Cl	-	-66	100	78	71	0	0	100
Cc1ccc(C(=O)NC(=S)Nc2ccc(-c3cc4ccccc4oc3=O)cc2)c(C)c1	-	0	0	81.1	0	0	76.5	56.2
COc1ccc(C(=O)O/N=C2\C(=O)N(C)c3ccccc32)cc1	0	0	0	0	0	0	-	-
CS(=O)(=O)c1nc(-c2ccccc2)cc(-c2ccccc2)c1C#N	-	0	0	76.0	61.1	0	0	106.2
CC(=O)N/N=C\c1cccc(OC/C=C/c2ccccc2)c1	0	0	0	47.5	0	0	56.0	0
CCCc1nnc(NC(=O)c2nc(S(=O)(=O)Cc3cccc(C)c3)ncc2Cl)s1	0	-90	93	69	94	0	0	106
COc1ccc(S(=O)(=O)N(C)C)cc1NC(=O)CCNC(=O)c1ccco1	0	0	0	0	0	0	-	-
CC(OC(=O)c1ccc(S(C)(=O)=O)c([N+](=O)[O-])c1)C(=O)NC1C2CC3CC(C2)CC1C3 (stereo not drawn)	0	0	102	93	95	24	87	100
O=C(C1CCCC1)N1CC(=O)N2[C@H](CO)[C@@H](c3ccc(C#Cc4cccc(F)c4)cc3)[C@@H]2C1	0	-	-	-	-	-	-	-
Cc1cc(C)cc(C(=O)NC(=S)Nc2ccc(-c3cc4ccccc4oc3=O)cc2)c1	0	-56.7	0	82.1	57.2	0	75.5	0
CCC(=O)N1C[C@@H](O)COC[C@H]2O[C@@H](CC(=O)NCc3cc(F)cc(F)c3)CC[C@@H]21	0	-	-	-	-	-	-	-
